In the library only some 5.4% were active in any assay of this set; here they are far more common.
JMJD2C inh – inhibitors of human GASC-1 (JMJD2C) demethylase; Q9H3R0; GST-JMJD2C(1-420) H3K9me3 demethylation, DELFIA europium; inhibition, % at 2.35 µM; 330,000 tested, 0.069% active; AID 2099;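 active = more than half of a compound's replicate wells show inhibition beyond 50%, single wells judged on their own value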;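 also: signal counts dimethyl H3K9 product captured on neutravidin plate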
Target sequence (Q9H3R0 1-420 limits assumed): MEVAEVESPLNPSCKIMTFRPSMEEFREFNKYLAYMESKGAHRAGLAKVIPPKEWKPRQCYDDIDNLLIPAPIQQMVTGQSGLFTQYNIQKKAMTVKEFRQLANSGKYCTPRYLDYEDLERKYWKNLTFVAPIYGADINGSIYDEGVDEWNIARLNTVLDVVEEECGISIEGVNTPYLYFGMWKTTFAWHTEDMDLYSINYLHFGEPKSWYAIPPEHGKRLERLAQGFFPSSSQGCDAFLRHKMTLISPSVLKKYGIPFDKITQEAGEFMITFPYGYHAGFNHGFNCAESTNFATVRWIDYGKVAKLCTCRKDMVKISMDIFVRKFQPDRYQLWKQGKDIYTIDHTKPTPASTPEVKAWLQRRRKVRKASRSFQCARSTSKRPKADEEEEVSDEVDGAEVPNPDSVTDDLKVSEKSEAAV
M18AAP inhibitor – blocks P. falciparum M18 aspartyl aminopeptidase; recombinant PfM18AAP, H-Glu-NHMec fluorogenic cleavage; inhibition, % at 7.35 µM; 290,000 tested, 1.2% active;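 active = inhibition above the campaign mean inhibition over all tested compounds plus 3 SD, cut at about 28% in these data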
MIN6 prolif-1 – MIN6 beta-cell proliferation induction. MIN6 cells proliferation, ATPlite luminescence, 48 h; cells starved in 0.2% serum; 100% = growth in 10% serum. proliferation, % at 10 µM. 330,000 tested, 0.29% active;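 active = compounds whose signal lies at least 3.5 SD above the mean of all wells on their plate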
Granule exo inh – lytic granule exocytosis inhibition; TALL-104 LAMP-1 surface exposure, flow cytometry; cells stimulated with thapsigargin and PMA; inhibition, % at 10 µM; 360,000 tested, 0.66% active;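 active = inhibition above about 55%, limit read from the data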
ALR inh – human ALR oxidase inhibition via reduced H2O2 | inhibition, % (test concentration not listed) | purified ALR, DTT oxidation, H2O2 HRP-luminol luminescence | 290,000 tested, 3.8% active | AID 485317;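 active = mean replicate inhibition above about 79%, with every replicate also reaching it, limit read from the data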
Target sequence (P55789 whole entry, looked up): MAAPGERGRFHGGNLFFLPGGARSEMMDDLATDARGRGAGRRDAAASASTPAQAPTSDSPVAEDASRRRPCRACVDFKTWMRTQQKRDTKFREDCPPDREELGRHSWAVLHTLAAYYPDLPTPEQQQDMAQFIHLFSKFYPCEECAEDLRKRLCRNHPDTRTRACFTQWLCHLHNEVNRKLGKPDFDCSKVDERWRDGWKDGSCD
SMARCA2 activ – increases SMARCA2 function in MMTV reporter cells. MG213 cells, MMTV-luciferase reporter, dexamethasone, overnight. activation, % at 9.1 µM. 370,000 tested, 1% active; in the data active = activation above about 7.8%
MIN6 prolif-2 – MIN6 beta-cell replication induction, confirmed | shares compounds with MIN6 prolif-1 | MIN6 beta-cell proliferation, ATPlite luminescence, 48 h; cells kept in 0.2% serum; scaled between 0.2% and 10% serum | proliferation increase, % at 50 µM | 920 tested, under 10 active | AID 463095;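 active = proliferation increase above 40% at any of the four tested concentrations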
Exocytosis CP01 – lytic granule exocytosis inhibition. TALL-104 cells, LAMP-1 externalization, flow cytometry; stimulated with PMA plus thapsigargin. AID 651954. shares compounds with Granule exo inh. 1,500 tested, 11% active. inhibition, % at 10 µM; in the data active = inhibition above about 60%
SMARCA2 act conf – confirmation of SMARCA2 (BRM) function activators; shares compounds with SMARCA2 activ; MG213 cells, MMTV-luciferase with dexamethasone, luminescence, overnight; MG213 cells expressing E1A, Rb sequestered; DMSO wells 0%, reference activator 100%; activation, % at 9.1 µM; 3,500 tested, 30% active; AID 652260;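 active = activation above its plate's cutoff, the mean activation of tested wells plus 3 SD, cut at about 7.9% in these data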
VP16 Luc act – GAL4-VP16 reporter activation counter-screen; HEK293 GAL4-VP16 pG5luc reporter, luciferase luminescence; scaled: DMSO wells 0%, SAHA wells 100%; 3,500 tested, 41% active; shares compounds with SMARCA2 activ; activation, % at 9.1 µM;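 active = activation above the solvent-only control well mean plus 3 SD, averaged across control plates, cut at about 5.2% in these data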
Of the large screens only hits and unclear results are named; the others gave an inactive call (follow-up assays come after a bar, where shown).

CC(C)C(=O)Oc1ccc(CO)cc1[C@H](CCN(C(C)C)C(C)C)c1ccccc1	none (no result: JMJD2C inh, M18AAP inhibitor, MIN6 prolif-1, Granule exo inh, ALR inh)
Nc1nc(CSc2nc3ccccc3s2)nc(N2CCCCC2)n1	MIN6 prolif-1 9.0 | MIN6 prolif-2 inactive
S=c1[nH]c2cc3ccccc3cc2[nH]1	none (no result: ALR inh)
O=C(Nc1ccc(-c2ccco2)cc1)C1CCCN(Cc2ccc(CO)o2)C1 (stereo unspecified)	MIN6 prolif-1 11 | MIN6 prolif-2 inactive
COc1ccccc1N(C(=O)c1snc(C(N)=O)c1N)C(C(=O)NC1CCCCC1)c1cccc(OC)c1OC (stereo unspecified)	MIN6 prolif-1 25 (no result: ALR inh) | MIN6 prolif-2 inactive
C[C@H](CO)N1C[C@H](C)[C@@H](CN(C)C(=O)Nc2cccc(C(F)(F)F)c2)OCc2cn(nn2)CCCC1=O	none (no result: JMJD2C inh, M18AAP inhibitor, MIN6 prolif-1, Granule exo inh, ALR inh)
c1ccc2cc(-c3csnn3)ccc2c1	none
Cc1ccc2nsnc2c1NS(=O)(=O)c1c(C)ccc2nsnc12	none
O=C(NC1CCCC1)C1CCCN(S(=O)(=O)c2cccc3cccnc23)C1 (stereo unspecified)	MIN6 prolif-1 9.5 | MIN6 prolif-2 inactive
COc1ccc(CNC(=O)CN(CCC(C)C)S(=O)(=O)c2ccc3c(c2)OCCO3)cc1	MIN6 prolif-1 5.3 | MIN6 prolif-2 inactive
COC(=O)[C@@H]1N=C(c2ccc(OC)cc2)O[C@]12C(=O)N(Cc1cn(Cc3ccccc3)nn1)c1cccc(Cl)c12	none (no result: JMJD2C inh, M18AAP inhibitor, MIN6 prolif-1, Granule exo inh, ALR inh)
CCC(=O)Nc1c(OC(=O)CC)ccc2c(C)cc(=O)oc12	MIN6 prolif-1 13 | MIN6 prolif-2 inactive
COC(=O)[C@]12CCCCC=C1N(Cc1ccc(OC)cc1)C(=O)[C@@H]2CC(=O)NCc1cccs1	none (no result: JMJD2C inh, M18AAP inhibitor, MIN6 prolif-1, Granule exo inh, ALR inh)
COC(=O)[C@]12C[C@H](CC(=O)NCCc3ccccc3OC)C(=O)N(Cc3ccc4c(c3)OCO4)C1=C[C@H](C(C)(C)C)O[C@@H]2C	none (no result: JMJD2C inh, M18AAP inhibitor, MIN6 prolif-1, Granule exo inh, ALR inh)
S=C(NCCN1CCOCC1)N/N=C/c1cccs1	MIN6 prolif-1 10 | MIN6 prolif-2 inactive
COc1cc([N+](=O)[O-])ccc1NC(=O)c1cccc(NC(=O)C(C)C)c1	MIN6 prolif-1 7.8 | MIN6 prolif-2 inactive
COc1ccc(C2=Nn3c(nnc3-c3ccncc3)SC2)cc1OC	MIN6 prolif-1 8.6, SMARCA2 activ 8.6 | MIN6 prolif-2 inactive | SMARCA2 act conf inactive | VP16 Luc act inactive
CCOc1ccc2ncc(S(=O)(=O)c3ccccc3)c(N3CCC4(CC3)OCCO4)c2c1	MIN6 prolif-1 0.0 (no result: Granule exo inh) | MIN6 prolif-2 inactive
N#Cc1cccc(NC(=O)OC2CCC23CCC(c2ccccc2)CC3)c1 (stereo unspecified)	none (no result: JMJD2C inh, M18AAP inhibitor, MIN6 prolif-1, Granule exo inh, ALR inh)
COc1ccc(CC(=O)NCc2n[nH]c(=S)n2-c2cccc(Cl)c2)cc1	none
Cc1nn(-c2ccccc2)c2sc(-c3nnc(SCC(=O)O)o3)cc12	MIN6 prolif-1 5.1 | MIN6 prolif-2 inactive
O=C1NC(c2ccc(Br)cc2)Oc2ccccc21 (stereo unspecified)	MIN6 prolif-1 6.4 | MIN6 prolif-2 inactive
COc1ccc(Nc2nc(-c3ccc4c(c3)NC(=O)CO4)cs2)cc1	none
COCCN1C(=O)C2=C(C1=O)C1N(C)c3ccccc3[C@@]13C[C@@H](CO)N(C(C)=O)C3=N2 (stereo partly specified)	none (no result: JMJD2C inh, M18AAP inhibitor, MIN6 prolif-1, Granule exo inh, ALR inh)
COCc1cn(-c2cccc(-c3noc4c3C(=O)N(CC(=O)N3CCOCC3)CC4)c2)nn1	none (no result: JMJD2C inh, M18AAP inhibitor, MIN6 prolif-1, Granule exo inh, ALR inh)
CC1CCCN(C(=S)SCC(=O)c2cc(Br)cc(Br)c2O)C1 (stereo unspecified)	ALR inh inconclusive
CN1[C@H](Cc2ccccc2)COc2cc(N3CCCC3)ccc2S1(=O)=O	none (no result: JMJD2C inh, M18AAP inhibitor, MIN6 prolif-1, Granule exo inh, ALR inh)
O=S(=O)(c1ccc(Oc2ccc(F)c(Cl)c2)nc1)N1CCOCC1	MIN6 prolif-1 13 (no result: M18AAP inhibitor) | MIN6 prolif-2 inactive
NS(=O)(=O)c1ccc(CNC(=O)c2cc(=O)[nH]c3ccccc23)cc1	MIN6 prolif-1 6.5 | MIN6 prolif-2 inactive
CCNC(=S)Nc1cc(C)ccn1	MIN6 prolif-1 0.0 | MIN6 prolif-2 inactive
O=C(CNCc1ccccc1[N+](=O)[O-])N1CCC2(CC1)OCCO2	none (no result: JMJD2C inh, M18AAP inhibitor, MIN6 prolif-1, Granule exo inh, ALR inh)
COc1cccc(/C=N/NC(=O)CO/N=C(\C)c2cccs2)c1OC	MIN6 prolif-1 4.6 | MIN6 prolif-2 inactive
Cc1cc(C)c2c(N)c3ccccc3nc2n1	MIN6 prolif-1 7.5, SMARCA2 activ 19 | MIN6 prolif-2 inactive | SMARCA2 act conf 30 | VP16 Luc act inactive
CCOc1ccc(NC2c3ccccc3C(=O)N2Cc2ccc3c(c2)OCO3)cc1 (stereo unspecified)	none (no result: ALR inh)
Cc1c(-c2ccccc2)nc2ccccc2c1C(=O)Oc1ccc([N+](=O)[O-])cc1	none
Cc1cccn2c(=O)c3cc(C(=O)NCCc4ccccc4)sc3nc12	MIN6 prolif-1 7.4, Granule exo inh 92 | MIN6 prolif-2 inactive | Exocytosis CP01 inactive
COC(=O)C1=C(Cn2cnc3ccccc32)NC(=O)NC1c1cc(C)ccc1C (stereo unspecified)	MIN6 prolif-1 5.4 | MIN6 prolif-2 inactive
Cc1ccc2c(c1)S/C(=C/c1ccc[n+](C)c1)N2CCO	none
NS(=O)(=O)c1ccc(CCNc2nn3c(-c4cccc(OC(F)(F)F)c4)cnc3s2)cc1	none (no result: JMJD2C inh, M18AAP inhibitor, MIN6 prolif-1, ALR inh)
CN(CC(=O)Nc1c(Cl)cccc1Cl)C(=O)c1ccccc1-c1nc2ccccc2s1	MIN6 prolif-1 13 (no result: M18AAP inhibitor) | MIN6 prolif-2 inactive
Cc1ccccc1CN1CCCCC(NC(=O)c2ccc(Br)cc2)C1=O (stereo unspecified)	none (no result: JMJD2C inh, M18AAP inhibitor, MIN6 prolif-1, Granule exo inh, ALR inh)
O=C(CCNC(=O)N1CC(=O)Nc2ccccc21)Nc1ccc(F)c(Cl)c1	MIN6 prolif-1 4.9 | MIN6 prolif-2 inactive
O=C(COc1ccccc1)NNc1nc2c(F)cccc2s1	none
CCOC(=O)C1=C(COC(=O)/C=C/c2ccccc2F)NC(=O)NC1C (stereo unspecified)	MIN6 prolif-1 12 (no result: M18AAP inhibitor) | MIN6 prolif-2 inactive
COc1ccccc1CCC(=O)Nc1ccc(S(=O)(=O)Nc2nccs2)cc1	MIN6 prolif-1 13 (no result: M18AAP inhibitor) | MIN6 prolif-2 inactive
CC1(C)c2ssc(=S)c2-c2ccccc2N1C(=O)c1ccco1	none (no result: ALR inh)
CCn1c(SCC(=O)O)nnc1-c1cc2c(C)nn(-c3ccccc3)c2s1	none (no result: ALR inh)
